Laboratory results as given in PubChem BioAssay.
Active and inactive are the calls of the source.

Legend:
Albumin (Bos taurus) = Albumin (Bos taurus) (UniProt P02769); assay: compounds binding labelled BSA control protein – biochemical, small-molecule microarray, Alexa647 label, 635/667 nm fluorescence, artefact control for SMM control protein annotation, profiling panel (AID 1118); conditions: BSA-A647 binding, fluorescence 635 nm, higher = more signal;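 further: score merges 667 nm emission intensity and signal-to-noise per printed compound spot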
Sequence of Albumin (Bos taurus) (P02769 whole entry, looked up): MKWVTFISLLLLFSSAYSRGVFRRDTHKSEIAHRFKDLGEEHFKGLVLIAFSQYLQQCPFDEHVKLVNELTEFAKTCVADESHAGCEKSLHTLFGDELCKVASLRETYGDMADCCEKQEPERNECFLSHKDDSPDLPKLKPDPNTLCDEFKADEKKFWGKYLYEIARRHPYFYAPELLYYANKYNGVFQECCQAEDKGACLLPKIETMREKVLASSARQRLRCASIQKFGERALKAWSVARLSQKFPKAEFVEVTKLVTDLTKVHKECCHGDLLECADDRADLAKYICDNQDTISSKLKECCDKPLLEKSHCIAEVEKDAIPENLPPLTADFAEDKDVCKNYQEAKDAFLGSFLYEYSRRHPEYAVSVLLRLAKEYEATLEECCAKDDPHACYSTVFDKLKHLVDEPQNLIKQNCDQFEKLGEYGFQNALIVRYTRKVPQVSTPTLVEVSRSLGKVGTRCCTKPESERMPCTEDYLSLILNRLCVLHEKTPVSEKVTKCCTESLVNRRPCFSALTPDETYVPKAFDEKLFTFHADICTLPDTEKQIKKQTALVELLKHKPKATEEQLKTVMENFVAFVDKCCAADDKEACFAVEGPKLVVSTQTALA

[1] = probe aXIP binding to arrayed compounds – biochemical, NeuroSMM set, 635/667 nm fluorescence, primary screen (AID 1119); conditions: small-molecule microarray, higher = more signal, called active from +8 up or from −8 down;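 further: probe is the protein aXip251-270 applied at 1 µg/mL to compound-printed slides; binding of probe to printed compounds measured as 667 nm fluorescence plus signal to noise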
[2] = probe aNOTCH3 binding on compound microarray – biochemical, small-molecule microarray, 635/667 nm fluorescence, primary screen (AID 1120); conditions: higher = more signal;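 further: probe is a biotin-tagged antibody raised against NOTCH3 rather than NOTCH3 protein; score merges spot fluorescence near 667 nm with spot signal to noise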
[3] = probe aNOTCH2 binding on compound microarray – biochemical, small-molecule microarray, 635/667 nm fluorescence, primary screen (AID 1121); conditions: higher = more signal;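 further: score merges feature fluorescence read at 667 nm with its signal to noise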
[4] = biological target: Carbonic anhydrase 2 (Homo sapiens) (UniProt P00918); assay: compounds binding carbonic anhydrase 2 – biochemical, small-molecule microarray, Alexa647-labelled CAII, profiling panel (AID 1122); conditions: CAII-A647 binding fluorescence, higher = more signal
[5] = COS7 lysate on small-molecule microarray, probe aHis, 635 nm (AID 1123); conditions: COS7 cell lysate, fluorescence, higher = more signal;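 further: z-score combines 667nm fluorescence intensity with signal-to-noise per printed compound spot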
[6] = probe aLAP1 signal on lysate-treated microarray – cell lysate, small-molecule microarray, COS7 lysate, primary screen (AID 1124); conditions: probe aLAP1, fluorescence, higher = more signal;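 further: lysate comes from COS7 cells expressing LAP1 and is applied at 0.3 µg/mL; score merges spot fluorescence near 667 nm with signal-to-noise over triplicate slides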
Sam68 (KHDRBS1) = assay: compounds binding KHDRBS1 protein – biochemical, small-molecule microarray, 635 nm fluorescence, primary screen (AID 1125); conditions: higher = more signal;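 further: score merges 667 nm channel intensity with signal to noise over triplicate slides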
[7] = system: Chordin-like protein 2 (CHRDL2); assay: compounds binding chordin-like 2 – biochemical, small-molecule microarray, 635 nm fluorescence, primary screen (AID 1126); conditions: fluorescence 635 nm, higher = more signal;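 further: printed compound slides probed with Chrdl2 protein at 4 µg/mL for 1 h at 4 C; score merges 667 nm emission intensity with signal to noise over three replicate slides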
[8] = biological target: Concanavalin-A (Canavalia ensiformis) (UniProt P02866); assay: compounds binding concanavalin A lectin – biochemical, small-molecule microarray, Alexa647 label, 635 nm, artefact control for SMM control protein annotation, primary screen (AID 1127); conditions: ConA-A647 binding fluorescence, higher = more signal;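 further: z combines 667 nm emission intensity with signal-to-noise across three replicate slides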
Sequence of Concanavalin-A (Canavalia ensiformis) (P02866 whole entry, looked up): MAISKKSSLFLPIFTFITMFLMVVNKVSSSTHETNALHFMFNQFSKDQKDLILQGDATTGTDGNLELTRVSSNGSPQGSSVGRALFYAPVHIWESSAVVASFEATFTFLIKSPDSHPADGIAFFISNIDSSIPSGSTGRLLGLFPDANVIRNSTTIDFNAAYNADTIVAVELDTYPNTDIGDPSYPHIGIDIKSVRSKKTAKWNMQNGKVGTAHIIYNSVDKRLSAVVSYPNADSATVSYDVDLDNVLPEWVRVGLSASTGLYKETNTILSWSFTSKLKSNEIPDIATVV

[9] = compounds binding Alexa647 anti-His antibody – biochemical, small-molecule microarray, 635 nm fluorescence, artefact control for SMM control protein annotation, primary screen (AID 1128); conditions: higher = more signal;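 further: score merges feature fluorescence with signal-to-noise for each printed compound spot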
[10] = system: Human papillomavirus type 1a E7 protein (residues 1-88); assay: HPV1a E7 small-molecule binders, primary screen, biochemical, small-molecule microarray, residues 1-88, 635 nm (AID 1129); conditions: small-molecule microarray binding, fluorescence 635 nm; higher = more signal
[11] = biological target: Focal adhesion kinase 1 (Homo sapiens) (UniProt Q05397); assay: PTK2 protein binding on printed compound slides – biochemical, small-molecule microarray, 635/667 nm fluorescence, BSA, DTT, primary screen (AID 1130); conditions: 635 nm fluorescence, higher = more signal;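 further: composite of spot emission at 667 nm and signal to noise over triplicate slides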
Sequence of Focal adhesion kinase 1 (Homo sapiens) (Q05397 whole entry, looked up): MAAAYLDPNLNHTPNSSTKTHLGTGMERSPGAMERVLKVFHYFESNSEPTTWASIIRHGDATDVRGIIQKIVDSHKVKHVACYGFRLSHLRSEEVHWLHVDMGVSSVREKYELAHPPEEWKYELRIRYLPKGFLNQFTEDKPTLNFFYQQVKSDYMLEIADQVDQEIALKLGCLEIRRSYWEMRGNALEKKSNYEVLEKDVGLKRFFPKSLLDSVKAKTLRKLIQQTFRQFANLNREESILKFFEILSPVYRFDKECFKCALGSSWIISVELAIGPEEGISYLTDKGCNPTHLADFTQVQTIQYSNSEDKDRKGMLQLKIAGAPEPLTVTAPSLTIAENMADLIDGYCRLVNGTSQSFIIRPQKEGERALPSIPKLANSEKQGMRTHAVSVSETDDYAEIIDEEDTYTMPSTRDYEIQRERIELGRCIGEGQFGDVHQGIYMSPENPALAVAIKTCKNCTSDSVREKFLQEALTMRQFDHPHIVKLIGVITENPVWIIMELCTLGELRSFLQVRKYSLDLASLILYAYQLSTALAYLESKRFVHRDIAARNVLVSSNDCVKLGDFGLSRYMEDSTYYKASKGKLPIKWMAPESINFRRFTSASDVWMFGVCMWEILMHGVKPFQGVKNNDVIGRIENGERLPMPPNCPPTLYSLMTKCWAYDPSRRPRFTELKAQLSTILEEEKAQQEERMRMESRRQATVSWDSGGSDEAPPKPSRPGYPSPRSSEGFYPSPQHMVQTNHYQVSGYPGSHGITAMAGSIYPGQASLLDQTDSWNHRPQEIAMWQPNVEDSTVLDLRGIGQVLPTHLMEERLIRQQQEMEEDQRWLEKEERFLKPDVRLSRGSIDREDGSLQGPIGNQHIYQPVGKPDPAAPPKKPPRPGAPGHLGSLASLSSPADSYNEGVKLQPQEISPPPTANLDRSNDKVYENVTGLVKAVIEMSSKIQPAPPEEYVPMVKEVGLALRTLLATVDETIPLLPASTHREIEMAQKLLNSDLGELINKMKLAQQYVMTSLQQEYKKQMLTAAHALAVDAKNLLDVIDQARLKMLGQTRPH

[12] = system: Fibrinogen (Alexa647-labelled); assay: Alexa647-fibrinogen binding to printed small molecules – biochemical, small-molecule microarray, 635/667 nm fluorescence, artefact control for SMM control-protein annotation, profiling panel (AID 1131); conditions: fibrinogen-A647 binding fluorescence, higher = more signal;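 further: z-score merges 667 nm fluorescence with per-spot signal-to-noise over triplicate slides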
[13] = biological target: Follistatin (Homo sapiens) (UniProt P19883); assay: FST protein binding to printed compounds – biochemical, small-molecule microarray, 635/667 nm fluorescence, primary screen (AID 1132); conditions: 635 nm fluorescence, higher = more signal
Sequence of Follistatin (Homo sapiens) (P19883 whole entry, looked up): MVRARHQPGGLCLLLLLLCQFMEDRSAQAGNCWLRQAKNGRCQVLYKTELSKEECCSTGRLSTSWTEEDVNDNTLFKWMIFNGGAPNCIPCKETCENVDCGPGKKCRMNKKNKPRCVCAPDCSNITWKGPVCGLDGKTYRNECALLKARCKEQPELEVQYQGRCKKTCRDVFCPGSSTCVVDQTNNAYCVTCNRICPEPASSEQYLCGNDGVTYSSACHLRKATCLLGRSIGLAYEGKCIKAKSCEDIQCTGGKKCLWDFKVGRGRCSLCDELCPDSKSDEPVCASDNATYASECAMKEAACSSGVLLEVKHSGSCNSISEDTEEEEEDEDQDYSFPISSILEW

[14] = biological target: Fibroblast growth factor 2 (Homo sapiens) (UniProt P09038); assay: basic fibroblast growth factor binding to printed compounds – biochemical, small-molecule microarray, 635/667 nm fluorescence, primary screen (AID 1133); conditions: FGF2, fluorescence 635/667, higher = more signal
Sequence of Fibroblast growth factor 2 (Homo sapiens) (P09038 whole entry, looked up): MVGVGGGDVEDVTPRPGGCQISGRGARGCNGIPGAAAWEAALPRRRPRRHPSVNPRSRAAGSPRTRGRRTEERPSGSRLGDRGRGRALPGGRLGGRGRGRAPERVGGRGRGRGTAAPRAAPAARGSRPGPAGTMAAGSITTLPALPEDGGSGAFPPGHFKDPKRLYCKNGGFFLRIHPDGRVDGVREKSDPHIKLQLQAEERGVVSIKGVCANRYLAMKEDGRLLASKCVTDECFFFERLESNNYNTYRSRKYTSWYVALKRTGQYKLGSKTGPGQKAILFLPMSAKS

[15] = JC-1 mitochondrial potential readout, lung cancer cells – cell-based, A549, JC-1 fluorescence, basal, 24 h, 100 nL, profiling panel (AID 1138); conditions: higher = more signal;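 further: A549 lung adenocarcinoma cells under basal conditions with no added stimulus; test concentration not given here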
Lefty1 = Lefty1 protein binding to printed compounds – biochemical, small-molecule microarray, 635/667 nm fluorescence, primary screen (AID 1139); conditions: fluorescence 635/667, higher = more signal
[16] = system: wheat germ agglutinin (Triticum aestivum), Alexa647-labelled; assay: Alexa647-WGA lectin binding to printed small molecules – biochemical, small-molecule microarray, 635/667 nm fluorescence, artefact control for SMM control-protein annotation, profiling panel (AID 1140); conditions: WGA-A647 binding, 635 nm fluorescence, higher = more signal;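 further: score merges 667 nm feature emission with signal to noise over triplicate slides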
[17] = biological target: Luciferin 4-monooxygenase (Photinus pyralis) (UniProt P08659); assay: inhibition of purified Photinus pyralis luciferase – biochemical, luminescence, purified enzyme, 2006 set, primary screen (AID 1141); conditions: purified firefly luciferase, SteadyGlo luminescence, 30 min; higher = more signal, called active from +8 up or from −8 down;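 further: cell-free assay with purified firefly luciferase at 100 ng per well in PBS; test concentration not given here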
Sequence of Luciferin 4-monooxygenase (Photinus pyralis) (P08659 whole entry, looked up): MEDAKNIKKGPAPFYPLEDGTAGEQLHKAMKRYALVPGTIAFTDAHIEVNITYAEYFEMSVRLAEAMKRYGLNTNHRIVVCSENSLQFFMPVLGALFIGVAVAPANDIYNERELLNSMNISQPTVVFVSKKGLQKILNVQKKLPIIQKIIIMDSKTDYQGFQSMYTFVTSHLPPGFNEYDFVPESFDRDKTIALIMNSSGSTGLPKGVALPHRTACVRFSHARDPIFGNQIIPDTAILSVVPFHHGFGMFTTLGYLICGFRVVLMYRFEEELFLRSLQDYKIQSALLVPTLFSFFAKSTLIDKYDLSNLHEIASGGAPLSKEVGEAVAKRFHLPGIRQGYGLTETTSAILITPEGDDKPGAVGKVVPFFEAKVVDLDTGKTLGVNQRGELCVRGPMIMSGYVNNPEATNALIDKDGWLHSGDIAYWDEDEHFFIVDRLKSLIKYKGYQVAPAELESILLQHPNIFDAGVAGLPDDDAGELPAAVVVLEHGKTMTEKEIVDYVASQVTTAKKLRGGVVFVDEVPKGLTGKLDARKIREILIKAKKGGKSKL

| Structure (SMILES) | composite z-score (Albumin (Bos taurus)) | composite Z-score [1] | composite z-score [2] | composite z-score [3] | composite z-score [4] | composite z-score [5] | composite z-score [6] | composite z-score (Sam68 (KHDRBS1)) | composite z-score [7] | composite z-score [8] | composite z-score [9] | composite z-score [10] | composite z-score [11] | composite z-score [12] | composite z-score [13] | composite z-score [14] | z-score [15] | composite z-score (Lefty1) | composite z-score [16] | z-score [17] |
| --- | --- | --- | --- | --- | --- | --- | --- | --- | --- | --- | --- | --- | --- | --- | --- | --- | --- | --- | --- | --- |
| CCN(CC)c1ccc(N2CC=CC34O[C@@H]5C=CCOC(=O)[C@@H]5[C@H]3C(=O)N(C(C)CO)[C@@H]4C2=O)cc1 (stereo not given in full) | -1.28 | -0.237 (inactive) | -0.213 | -0.126 | 0.0808 | -0.67 | 0.0745 | -1.69 | -1.35 | -1.51 | -1.34 | -1.28 | -1.02 | -2.61 | -1.04 | -1.13 | 1.39 | -1.65 | -1.07 | -0.822 (inactive) |
| COCCOC(=O)N1C(=O)[C@@]2(c3cc(C#CC4(O)CCCCCC4)ccc31)[C@H](C(=O)NC[C@H](O)c1ccccc1)[C@H]1C(=O)O[C@H](c3ccccc3)[C@H](c3ccccc3)N1[C@@H]2c1ccccc1OCCO | -0.383 | 1.51 (inactive) | 0.0596 | -0.0956 | 0.668 | 1.04 | -0.0189 | 1.32 | 0.405 | 1.14 | 0.67 | 1.16 | 0.714 | 0.873 | 1.28 | 1.56 | -0.88 | 1.4 | 0.791 | -1.81 (inactive) |
| CO[C@H]1O[C@H](CO)[C@@H](OC(=O)Nc2ccccc2)[C@H](OC(=O)Nc2ccc3c(c2)OCO3)[C@H]1OC(=O)Nc1ccc2c(c1)OCO2 | 0.06 | 0.219 (inactive) | 0.224 | -0.0289 | 0.599 | 2.14 | 0.294 | 1.29 | -0.494 | 1.18 | 1.75 | 1.19 | 2.04 | 0.172 | 0.612 | -0.0687 | 0.316 | 0.345 | 0.571 | -1.63 (inactive) |
| C=C(COC)C(=O)CC[C@@H](OC(=O)c1ccccc1-c1ccccc1C(=O)O)c1cccc(OCCO)c1 | -0.39 | -0.122 (inactive) | -0.15 | -0.154 | 0.713 | 0.19 | -0.402 | -0.296 | 0.192 | 0.375 | -1.24 | -0.533 | -0.508 | -0.661 | 1.27 | 0.866 | 1.46 | 0.299 | -0.478 | -3.64 (inactive) |
| C#CCN1C(C(=O)OCC)OC[C@H]1c1ccccc1 (stereo not given in full) | -0.0202 | 0.369 (inactive) | -0.128 | -0.0861 | -0.0406 | 4.71 | 0.847 | 0.487 | 0.602 | 0.303 | 0.264 | -0.334 | 5.01 | 0.559 | 0.552 | 0.469 | 0.833 | 0.732 | 0.299 | -0.547 (inactive) |
| CC(C)(C)OC(=O)CC[C@@]12N=C(c3ccc(OCCCO)cc3)O[C@@H]1c1ccccc1N(Cc1ccccc1)C2=O | 0.0674 | 1.83 (inactive) | -0.122 | -0.0318 | 0.434 | 1.67 | 0.583 | 1.15 | 0.145 | 1.05 | 2.92 | 1 | 1.16 | 0.214 | 1.39 | 0.54 | 1.43 | 0.345 | 0.036 | -2.14 (inactive) |
| CC(C)C(=C=CC[C@H](O)c1ccc(OCCO)cc1)C[C@H](O)COCc1ccccc1 | 0.394 | 0.813 (inactive) | 0.0522 | -0.179 | 0.508 | 1.43 | 1.04 | 1.3 | 0.433 | 0.673 | 1.73 | 1.18 | -0.0245 | 0.749 | 1.31 | 1.03 | 2.47 | 0.795 | 0.325 | -2.55 (inactive) |
| C=C(COC)C(=O)CC[C@H](OC(=O)c1cccnc1)c1cccc(OCCO)c1 | -0.197 | -0.19 (inactive) | 0.53 | 0.156 | 0.608 | 0.613 | 0.123 | 0.579 | 0.601 | -0.0509 | -0.107 | 0.0325 | 0.481 | -0.09 | 0.896 | 1.57 | 1.39 | 1.05 | -0.363 | -2.13 (inactive) |
| C=CCNC(=O)[C@@H]1[C@H]2C(=O)O[C@H](c3ccccc3)[C@H](c3ccccc3)N2[C@H](c2ccc(O)cc2)[C@@]12C(=O)Nc1ccc(C#Cc3ccc(OC)cc3)cc12 | 0.29 | 0.422 (inactive) | 0.0563 | -0.0451 | 0.31 | 0.928 | 0.482 | 1.32 | -0.0134 | 1.12 | 1.11 | 1.2 | 0.552 | 0.924 | 1.03 | 0.363 | -1.18 | 0.849 | 1.14 | -0.968 (inactive) |
| O=C1N(CCS(=O)(=O)c2ccccc2)Cc2ccccc2[C@@H]2OC(c3ccc(OCCCO)cc3)=N[C@]12Cc1ccccc1 | -0.0444 | 1.83 (inactive) | 0.165 | 0.0042 | 0.742 | 2.84 | 0.599 | 1.29 | 0.286 | 1.13 | 3.33 | 1.27 | 0.526 | 0.988 | 1.34 | 1.68 | -0.0106 | 1.1 | 1.23 | -2.12 (inactive) |
| C=CCN1C(=O)[C@@]2(O[C@@H](CCn3cc(CCO)nn3)[C@H]([Si](C)(C)c3ccc(OC)cc3)[C@H]2C)c2cc(N3C(=O)c4cccc5cccc3c45)ccc21 | 0.681 | -0.128 (inactive) | -0.0299 | -0.0703 | 0.455 | 0.249 | 0.15 | 0.966 | 0.0449 | 1.09 | 0.29 | 0.511 | 0.608 | 0.807 | 0.816 | 0.973 | -1.38 | 0.537 | 1.1 | -1.96 (inactive) |
